The nature of assay [1]: anti-His antibody binders, primary screen, artefact control for SMM control protein annotation, biochemical, small-molecule microarray, 635 nm fluorescence (AID 1128).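 Further: score merges feature fluorescence with signal-to-noise for each printed compound spot.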 Conditions: anti-His Alexa647 antibody binding, higher = more signal.
Assay [2] deals with Human papillomavirus type 1a E7 protein (residues 1-88). The assay can be described thus: HPV1a E7 small-molecule binders, primary screen, biochemical, small-molecule microarray, residues 1-88, 635 nm (AID 1129). The settings on record: small-molecule microarray binding, fluorescence 635 nm; higher = more signal.
The target of assay [3] is Focal adhesion kinase 1 (Homo sapiens) (UniProt Q05397). The assay can be described thus: small-molecule microarray binders of FAK, primary screen, biochemical, 635/667 nm fluorescence, BSA, DTT (AID 1130).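 Further: composite of spot emission at 667 nm and signal to noise over triplicate slides.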 The settings on record: PTK2 binding, 635 nm fluorescence, higher = more signal.
Assay [4] relates to Fibrinogen (Alexa647-labelled). The assay can be described thus: fibrinogen binders on compound microarrays, profiling panel, artefact control for SMM control-protein annotation, biochemical, small-molecule microarray, 635/667 nm fluorescence (AID 1131).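 Further: z-score merges 667 nm fluorescence with per-spot signal-to-noise over triplicate slides.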 The settings on record: fibrinogen-A647 binding fluorescence, higher = more signal.
Assay [5] deals with Follistatin (Homo sapiens) (UniProt P19883). The assay can be described thus: follistatin binders on small-molecule microarrays, primary screen, biochemical, small-molecule microarray, 635/667 nm fluorescence (AID 1132). Conditions: FST binding, 635 nm fluorescence, higher = more signal.
In assay [6] the target is Fibroblast growth factor 2 (Homo sapiens) (UniProt P09038). The assay can be described thus: FGF2 binders on small-molecule microarrays, primary screen, biochemical, small-molecule microarray, 635/667 nm fluorescence (AID 1133). Conditions: small-molecule microarray binding, FGF2, fluorescence 635/667; higher = more signal.
Assay [7] in a line: mitochondrial membrane potential change in A549 cells, profiling panel, cell-based, JC-1 fluorescence, basal, 24 h, 100 nL (AID 1138).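 Further: A549 lung adenocarcinoma cells under basal conditions with no added stimulus; test concentration not given here.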 The settings on record: higher = more signal.
For the next assay, the system named is Lefty1. Put plainly: Lefty1 binders on small-molecule microarrays, primary screen, biochemical, small-molecule microarray, 635/667 nm fluorescence (AID 1139). Conditions: small-molecule microarray binding, fluorescence 635/667; higher = more signal.
In assay [8] the test system is wheat germ agglutinin (Triticum aestivum), Alexa647-labelled. Put plainly: wheat germ agglutinin binders on compound microarrays, profiling panel, artefact control for SMM control-protein annotation, biochemical, small-molecule microarray, 635/667 nm fluorescence (AID 1140).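 Further: score merges 667 nm feature emission with signal to noise over triplicate slides.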 Conditions: WGA-A647 binding, 635 nm fluorescence, higher = more signal.
In assay [9] the target is Luciferin 4-monooxygenase (Photinus pyralis) (UniProt P08659). The assay can be described thus: firefly luciferase enzyme inhibitors, primary screen, biochemical, luminescence, purified enzyme, 2006 set (AID 1141).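 Further: cell-free assay with purified firefly luciferase at 100 ng per well in PBS; test concentration not given here.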 Conditions: SteadyGlo luminescence, 30 min, higher = more signal, called active from +8 up or from −8 down.
Assay [10] deals with Wnt5a (protein binding on small-molecule microarray). Put plainly: Wnt5a binders on small-molecule microarray, primary screen, biophysical, 635/667 nm fluorescence (AID 1142).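 Further: fluorescence read at 667 nm with signal to noise per printed feature.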 Conditions: 635 nm fluorescence, higher = more signal.
The nature of assay [11]: cell viability in Huh7 cells, primary screen, cytotoxicity control for HCV replication inhibitor project, CellTiter-Glo luminescence, basal, 48 h (AID 1143).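 Further: Huh7 hepatoma cells carrying a hepatitis C replication reporter with no stimulus; test concentration not given here.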 The settings on record: Huh7 HCV replicon, higher = more signal, called active from +8 up or from −8 down.
Assay [12] can be described thus: P. aeruginosa biofilm formation inhibitors, primary screen, PAO1 strain, BacTiter-Glo luminescence, LB-PBS (AID 1144). Conditions: 12 h, higher = more signal.
Assay [13] can be described thus: CREB reporter modulators without forskolin, primary screen, cell-based, PC12, CRE-LacZ reporter, unstimulated (AID 1145). The settings on record: no forskolin, luminescence, 4.5 h, higher = more signal, called active from +8 up or from −8 down.
A short description of assay [14]: CREB reporter modulators under forskolin, primary screen, cell-based, PC12, CRE-LacZ reporter, forskolin-stimulated (AID 1146).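 Further: PC12 cells with 6xCRE LacZ reporter stimulated by forskolin 10 µM; beta-galactosidase reporter signal reflecting CREB driven transcription.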 The settings on record: luminescence, 4.5 h, higher = more signal, called active from +8 up or from −8 down.
Assay [15] concerns the target Streptavidin (Streptomyces avidinii) (UniProt P22629). Put plainly: streptavidin binders on small-molecule microarray, primary screen, artefact control for SMM compound annotation, biophysical, 635/667 nm fluorescence (AID 1147).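 Further: signal reflects streptavidin binding to arrayed compounds as a control protein.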 Conditions: streptavidin binding, higher = more signal.
A short description of assay [16]: small-molecule binders of probe aInhba, primary screen, biochemical, small-molecule microarray, 635/667 nm fluorescence (AID 1148).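 Further: score merges 667nm spot fluorescence with signal-to-noise for antibody binding to printed compounds.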 The settings on record: higher = more signal.
In assay [17] the target is Torsin-1A (Homo sapiens) (UniProt O14656). Put plainly: torsin A binders from cell lysate, primary screen, small-molecule microarray, wild-type, 635/667 nm (AID 1149). The settings on record: COS7 hTOR1A-WT lysate, 635 nm fluorescence, higher = more signal.
For assay [18] the target is unchanged. The assay can be described thus: small-molecule binders of mutant TOR1A in lysate, primary screen, cell lysate, small-molecule microarray, COS7 lysate, 635/667 nm fluorescence (AID 1150).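 Further: score pools 667 nm emission and signal to noise measuring lysate protein binding.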 The settings on record: COS7 hTOR1A mutant lysate, 635 nm fluorescence, higher = more signal.
Assay [19] deals with Sonic hedgehog protein (Shh). Put plainly: small-molecule binders of Shh protein, primary screen, biochemical, small-molecule microarray, 635/667 nm fluorescence (AID 1151).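 Further: Shh protein binding to compounds spotted on small-molecule microarray slides; score combines spot fluorescence intensity with signal-to-noise across triplicate slides.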 Conditions: small-molecule microarray binding, 635 nm fluorescence; higher = more signal.

Structures are written as SMILES. Active and inactive are the calls of the source. Unless noted, how the calls were made is not given here.

Sequence of Streptavidin (Streptomyces avidinii) (P22629 whole entry, looked up): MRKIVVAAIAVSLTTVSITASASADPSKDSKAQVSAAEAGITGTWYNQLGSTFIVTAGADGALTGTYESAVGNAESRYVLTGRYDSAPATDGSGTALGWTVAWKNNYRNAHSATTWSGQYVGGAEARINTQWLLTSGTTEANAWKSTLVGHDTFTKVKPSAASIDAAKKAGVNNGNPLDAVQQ
Sequence of Luciferin 4-monooxygenase (Photinus pyralis) (P08659 whole entry, looked up): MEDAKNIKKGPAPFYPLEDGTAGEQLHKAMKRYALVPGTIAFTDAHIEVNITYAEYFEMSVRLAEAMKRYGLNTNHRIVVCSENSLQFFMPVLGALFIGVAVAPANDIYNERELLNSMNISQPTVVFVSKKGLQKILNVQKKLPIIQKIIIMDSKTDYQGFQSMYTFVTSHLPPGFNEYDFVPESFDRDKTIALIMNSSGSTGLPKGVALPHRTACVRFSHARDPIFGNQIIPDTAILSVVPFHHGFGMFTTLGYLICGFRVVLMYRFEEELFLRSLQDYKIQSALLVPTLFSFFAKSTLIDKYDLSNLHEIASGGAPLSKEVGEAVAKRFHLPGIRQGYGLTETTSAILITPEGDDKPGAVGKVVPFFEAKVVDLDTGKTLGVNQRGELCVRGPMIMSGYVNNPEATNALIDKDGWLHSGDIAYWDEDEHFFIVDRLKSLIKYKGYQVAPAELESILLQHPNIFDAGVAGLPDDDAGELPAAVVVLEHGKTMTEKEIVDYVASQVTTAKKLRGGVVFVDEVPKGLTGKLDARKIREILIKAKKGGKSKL
Sequence of Torsin-1A (Homo sapiens) (O14656 whole entry, looked up): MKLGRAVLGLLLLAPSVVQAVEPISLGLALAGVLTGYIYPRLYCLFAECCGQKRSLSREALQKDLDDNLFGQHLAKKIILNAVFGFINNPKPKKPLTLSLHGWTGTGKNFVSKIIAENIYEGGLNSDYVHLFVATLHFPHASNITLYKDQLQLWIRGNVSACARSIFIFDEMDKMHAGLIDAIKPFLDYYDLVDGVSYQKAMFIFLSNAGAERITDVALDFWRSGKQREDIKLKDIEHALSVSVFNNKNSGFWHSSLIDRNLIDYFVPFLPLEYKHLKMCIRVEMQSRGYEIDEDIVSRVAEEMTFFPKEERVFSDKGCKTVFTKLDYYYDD
Sequence of Fibroblast growth factor 2 (Homo sapiens) (P09038 whole entry, looked up): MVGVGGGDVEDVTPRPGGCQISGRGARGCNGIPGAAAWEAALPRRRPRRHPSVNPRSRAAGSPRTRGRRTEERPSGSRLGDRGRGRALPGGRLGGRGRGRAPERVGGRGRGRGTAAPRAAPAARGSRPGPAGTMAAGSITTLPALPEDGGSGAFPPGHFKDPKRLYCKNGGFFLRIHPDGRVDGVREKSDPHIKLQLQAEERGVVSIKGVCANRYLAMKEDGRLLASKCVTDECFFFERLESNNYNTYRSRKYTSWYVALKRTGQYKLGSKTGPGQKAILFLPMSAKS
Sequence of Focal adhesion kinase 1 (Homo sapiens) (Q05397 whole entry, looked up): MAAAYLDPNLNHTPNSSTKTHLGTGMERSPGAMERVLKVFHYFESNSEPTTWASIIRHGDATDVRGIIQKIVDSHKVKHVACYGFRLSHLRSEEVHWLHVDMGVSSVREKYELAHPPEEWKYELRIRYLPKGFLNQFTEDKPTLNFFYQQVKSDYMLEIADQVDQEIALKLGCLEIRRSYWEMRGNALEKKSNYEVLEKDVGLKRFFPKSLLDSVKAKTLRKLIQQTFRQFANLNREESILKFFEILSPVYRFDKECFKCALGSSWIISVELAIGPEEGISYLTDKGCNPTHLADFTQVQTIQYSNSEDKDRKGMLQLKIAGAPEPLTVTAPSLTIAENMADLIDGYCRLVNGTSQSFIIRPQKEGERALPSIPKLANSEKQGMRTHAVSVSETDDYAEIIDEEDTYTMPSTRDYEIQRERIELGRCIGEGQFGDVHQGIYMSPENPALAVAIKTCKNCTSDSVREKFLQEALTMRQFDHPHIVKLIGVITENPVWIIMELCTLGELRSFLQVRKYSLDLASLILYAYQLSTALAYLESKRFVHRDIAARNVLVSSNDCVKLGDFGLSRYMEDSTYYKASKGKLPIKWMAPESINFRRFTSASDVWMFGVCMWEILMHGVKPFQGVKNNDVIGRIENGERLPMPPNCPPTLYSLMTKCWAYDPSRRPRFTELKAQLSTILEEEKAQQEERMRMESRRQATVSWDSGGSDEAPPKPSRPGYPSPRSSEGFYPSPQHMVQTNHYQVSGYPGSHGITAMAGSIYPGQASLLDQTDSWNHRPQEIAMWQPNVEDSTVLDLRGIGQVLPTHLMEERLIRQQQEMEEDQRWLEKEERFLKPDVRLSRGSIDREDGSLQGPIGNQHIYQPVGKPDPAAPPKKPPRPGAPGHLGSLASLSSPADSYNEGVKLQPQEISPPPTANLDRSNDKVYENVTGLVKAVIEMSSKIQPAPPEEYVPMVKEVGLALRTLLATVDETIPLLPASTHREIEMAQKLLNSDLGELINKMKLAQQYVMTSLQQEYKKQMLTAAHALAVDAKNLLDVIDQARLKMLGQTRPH
Sequence of Follistatin (Homo sapiens) (P19883 whole entry, looked up): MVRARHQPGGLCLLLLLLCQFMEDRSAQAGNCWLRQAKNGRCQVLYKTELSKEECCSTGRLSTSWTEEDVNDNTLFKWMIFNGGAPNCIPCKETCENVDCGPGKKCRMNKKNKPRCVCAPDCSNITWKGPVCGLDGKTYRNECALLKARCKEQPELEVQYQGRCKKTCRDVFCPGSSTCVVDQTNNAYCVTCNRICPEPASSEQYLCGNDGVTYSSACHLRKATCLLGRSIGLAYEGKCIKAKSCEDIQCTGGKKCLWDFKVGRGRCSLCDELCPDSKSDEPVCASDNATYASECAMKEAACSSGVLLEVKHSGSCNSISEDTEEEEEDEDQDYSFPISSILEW

`O=C1NC(=O)C2C1C=CC(C(O)c1ccccc1)N2Nc1ccc(Cl)cc1Cl` (stereo not given): the composite z-score was determined as 1.62 in assay [1]; 1.16 in assay [2]; 0.433 in assay [3]; 0.985 in assay [4]; 1.28 in [5]; 0.394 in assay [6]. Moreover, the composite z-score was 1.4 in the assay on Lefty1; 0.763 in assay [8]; 0.656 in [10]; 2.01 in [15]; 0.225 in [16]; 1.01 with Torsin-1A (Homo sapiens) [17]. Further, the composite z-score with Torsin-1A (Homo sapiens) [18] was found to be 1.4; in assay [19], 1.68. Moreover, the z-score was -0.0329 in [7]; -1.44 (inactive) in assay [9]; -2.84 (inactive) in [11]; -1.4 (inactive) in assay [12]; 0.429 (inactive) in assay [13]; -0.12 (inactive) in [14].
`CCOC(=O)C1=CCC(c2ccc(C)cc2)N(S(=O)(=O)c2ccc(C)cc2)C1` (stereo not given): the composite z-score in assay [1] is 0.403; in assay [2], 0.939; in assay [3] it was 0.335; in assay [4], 0.258; in [5], 0.523; in [6], -0.279. In addition, the composite z-score in the assay with Lefty1 is 0.288; in [8], 0.396; in assay [10] it was -0.273; in assay [15] it was 0.841; in assay [16] it was -0.0645; with Torsin-1A (Homo sapiens) [17] it was -0.0669. The composite z-score is 0.121 in the assay with Torsin-1A (Homo sapiens) [18] and -0.396 in assay [19]. Moreover, the z-score in assay [7] was 2.06; in assay [9], 1.47 (inactive); in [11], -3.23 (inactive); in assay [12] it was 0.271 (inactive); in assay [13] it was -0.527 (inactive); in assay [14] it was -0.34 (inactive).
Consider `C=C(CCCC)C(=O)CC[C@@H](OC(=O)c1cccnc1)c1ccc(CO)o1`, for which the composite z-score is 1.18 in assay [1]; 1 in assay [2]; -0.338 in assay [3]; 0.947 in assay [4]; 1.25 in assay [5]; 1.47 in assay [6]. For the same molecule, the composite z-score is 1.36 in the assay on Lefty1; 0.828 in [8]; 0.314 in assay [10]; 1.05 in assay [15]; -0.0774 in [16]; 0.984 in the assay with Torsin-1A (Homo sapiens) [17]. For the same molecule, the results for the composite z-score (in the assay with Torsin-1A (Homo sapiens) [18]; in assay [19]) were 1.74 and 2.04, respectively. For the same molecule, the z-score was -0.627 in assay [7]; -2.32 (inactive) in assay [9]; -0.0785 (inactive) in assay [11]; -0.0897 (inactive) in assay [12]; 2.41 (inactive) in assay [13]; 0.783 (inactive) in assay [14].
For `O=C1O[C@H](c2ccccc2)[C@H](c2ccccc2)N2[C@H]1[C@@H](C(=O)NC[C@H](O)c1ccccc1)[C@]1(C(=O)Nc3ccccc31)[C@H]2c1ccc(OCCO)cc1`, the composite z-score in assay [1] was 1.77; in assay [2] it was 1.2; in assay [3] it was 1.06; in [4] it was 0.743; in [5], 0.992; in assay [6], 0.655. The composite z-score is 0.0702 in the assay with Lefty1; 0.864 in [8]; 0.187 in assay [10]; 0.261 in assay [15]; -0.0044 in [16]; 1.55 with Torsin-1A (Homo sapiens) [17]. The composite z-score with Torsin-1A (Homo sapiens) [18] is 0.492; in [19], 0.297. For the same molecule, the z-score in [7] was -0.253; in assay [9], -0.609 (inactive); in [11] it was -2.93 (inactive); in [12], -1.13 (inactive); in assay [13] it was -0.0784 (inactive); in assay [14] it was -0.499 (inactive).
In the case of `CCCCc1cn(C[C@H](Cc2ccccc2)NC(=O)N[C@H](CO)CCc2oc(C(C)=O)c(C(=O)OC)c2C(=O)OC)nn1`, the composite z-score in assay [1] turned out to be 0.97; in [2], 1.2; in [3] it was 0.54; in assay [4] it was 0.921; in assay [5], 1.18; in assay [6] it was 0.866. Moreover, the composite z-score is 1.16 with Lefty1; 0.445 in [8]; 0.276 in assay [10]; 0.881 in assay [15]; -0.0448 in assay [16]; 0.992 with Torsin-1A (Homo sapiens) [17]. In addition, the composite z-score was found to be 0.454 in the assay with Torsin-1A (Homo sapiens) [18] and 1.99 in assay [19]. For the same molecule, the z-score is -0.419 in [7]; 1.29 (inactive) in [9]; -2.8 (inactive) in [11]; -1.09 (inactive) in [12]; 1.02 (inactive) in assay [13]; 0.549 (inactive) in [14].
